Laboratory results taken from PMC4336329 (PLoS ONE, 2015).
In all, about 310,000 compounds went through this assay and about 14,000 (4.5%) showed an effect of 50% or more. Effects have a minus sign here. The entries come from a sample that favours strong results as a whole.

Biological target: human ether-à-go-go-related gene (hERG) potassium channel (human, UniProt Q12809)
Assay: primary screen, population patch clamp on CHO cells stably expressing hERG; higher = less effect of the substance
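Note: peak tail current of the secondary pulse compared with the same well before compound.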

Chain of human ether-à-go-go-related gene (hERG) potassium channel (Q12809 whole entry, looked up): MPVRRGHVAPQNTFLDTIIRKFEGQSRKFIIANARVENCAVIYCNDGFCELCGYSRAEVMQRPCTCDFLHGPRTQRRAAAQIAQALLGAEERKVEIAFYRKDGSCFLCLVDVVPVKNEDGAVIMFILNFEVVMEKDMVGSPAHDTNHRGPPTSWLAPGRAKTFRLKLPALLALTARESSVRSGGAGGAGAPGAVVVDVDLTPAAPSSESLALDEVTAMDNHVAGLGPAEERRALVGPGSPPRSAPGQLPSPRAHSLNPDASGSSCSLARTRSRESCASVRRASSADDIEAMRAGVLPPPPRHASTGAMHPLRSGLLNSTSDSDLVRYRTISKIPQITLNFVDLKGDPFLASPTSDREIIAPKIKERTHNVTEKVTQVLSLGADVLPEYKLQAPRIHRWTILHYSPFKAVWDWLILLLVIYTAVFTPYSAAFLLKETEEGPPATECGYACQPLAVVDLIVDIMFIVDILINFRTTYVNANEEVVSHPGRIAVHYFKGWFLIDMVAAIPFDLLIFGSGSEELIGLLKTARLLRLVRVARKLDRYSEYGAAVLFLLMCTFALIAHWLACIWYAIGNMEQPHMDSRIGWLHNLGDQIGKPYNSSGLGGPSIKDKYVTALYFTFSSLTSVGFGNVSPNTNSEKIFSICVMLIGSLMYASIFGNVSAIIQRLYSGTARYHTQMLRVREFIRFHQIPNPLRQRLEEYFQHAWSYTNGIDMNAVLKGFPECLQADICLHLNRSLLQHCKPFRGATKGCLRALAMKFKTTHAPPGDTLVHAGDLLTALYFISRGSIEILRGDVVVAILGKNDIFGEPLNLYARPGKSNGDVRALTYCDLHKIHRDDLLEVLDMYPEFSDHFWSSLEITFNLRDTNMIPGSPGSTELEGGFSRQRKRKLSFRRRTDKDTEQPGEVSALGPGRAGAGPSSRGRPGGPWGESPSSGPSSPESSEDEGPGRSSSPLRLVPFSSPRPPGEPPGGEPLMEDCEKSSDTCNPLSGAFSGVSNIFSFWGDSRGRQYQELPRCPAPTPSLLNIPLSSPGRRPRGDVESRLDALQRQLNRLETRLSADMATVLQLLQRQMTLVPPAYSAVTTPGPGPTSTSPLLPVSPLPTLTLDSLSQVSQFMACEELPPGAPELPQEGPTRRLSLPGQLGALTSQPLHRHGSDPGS

Compared with `COc1ccc(C)cc1N(CC(=O)O)S(=O)(=O)c1ccc(C)cc1`, `COc1ccc(C)cc1S(=O)(=O)Nc1cc(Cl)ccc1Cl` is lower in “hERG current change (%, negative = inhibition) at 10uM” value: 17.1% for the first, 7.53% for the second.

Going from `CCN(CC)CCCn1c2c(c(SCC(=O)Nc3cc(C)on3)nc1=O)CCC2` to `CCN(CC)CCCn1c2c(c(SCC(=O)Nc3cccc(C)c3C)nc1=O)CCC2`, the “hERG current change (%, negative = inhibition) at 10uM” value falls from -2.43% to -55.3%.

Going from `Cc1cccc(NC(=O)CSc2nc(=O)n(CCN3CCOCC3)c3c2CCCC3)c1C` to `CN(C)CCn1c2c(c(SCC(=O)Nc3cccc4ccccc34)nc1=O)CCCC2`, the “hERG current change (%, negative = inhibition) at 10uM” value falls from -23.6% to -40.4%.

Compared with `CN(C)CCCn1c2c(c(SCC(=O)Nc3cccc4ccccc34)nc1=O)CCCC2`, `CN(C)CCCn1c2c(c(SCC(=O)Nc3cccc4ccccc34)nc1=O)CCC2` is higher in “hERG current change (%, negative = inhibition) at 10uM” value: -45.6% for the first, -38.4% for the second.

Going from `CN(C)CCn1c2c(c(SCC(=O)Nc3ccccc3C(F)(F)F)nc1=O)CCCC2` to `CN(C)CCn1c2c(c(SCC(=O)Nc3cccc4ccccc34)nc1=O)CCC2`, the “hERG current change (%, negative = inhibition) at 10uM” value rises from -18.4% to -13.6%.

Compared with `CCN(CC)CCCn1c2c(c(SCC(=O)N3CCc4ccccc43)nc1=O)CCC2`, `CCN(CC)CCCn1c2c(c(SCC(=O)N3CCCc4ccccc43)nc1=O)CCC2` is higher in “hERG current change (%, negative = inhibition) at 10uM” value: -78.6% for the first, -22.9% for the second.

Going from `CCN(CC)CCn1c2c(c(SCC(=O)Nc3cccc4ccccc34)nc1=O)CCCC2` to `CCN(CC)CCn1c2c(c(SCC(=O)Nc3cccc4ccccc34)nc1=O)CCC2`, the “hERG current change (%, negative = inhibition) at 10uM” value rises from -63.8% to -62.7%.

First: CCN(CC)CCCn1c2c(c(SCC(=O)Nc3cccc4ccccc34)nc1=O)CCC2
Second: CN(C)CCn1c2c(c(SCC(=O)N3CCc4ccccc43)nc1=O)CCCC2
The “hERG current change (%, negative = inhibition) at 10uM” value of the first is lower: -56.6% for the first, -44.7% for the second.

Going from `CCOC(=O)c1cccc(NC(=O)c2cccs2)c1` to `CCn1c(CCNC(=O)c2cccs2)nnc1SCC(=O)Nc1cccc(Cl)c1`, the “hERG current change (%, negative = inhibition) at 10uM” value falls from -13.1% to -64.5%.

First: CCCCc1cc(C(=O)Cc2ccccn2)c(O)cc1O
Second: Cc1ccc(N(CC(=O)NC2CCCC2)C(=O)CCCC(=O)Nc2ccccn2)cc1C
The “hERG current change (%, negative = inhibition) at 10uM” value of the first is higher: 16.9% for the first, 2.86% for the second.

First: O=C(NCc1cccnc1)Nc1ccc(Cl)c(Cl)c1
Second: CN(C)CCNC(=O)Nc1ccc(Cl)c(Cl)c1
The “hERG current change (%, negative = inhibition) at 10uM” value of the first is higher: -0.174% for the first, -23.4% for the second.

Going from `COc1ccc(CN2CC(=O)N3[C@H]4c5ccccc5OC[C@@H]4[C@H](c4ccccc4)[C@]3(C)C2=O)cc1` to `COc1ccccc1CN(C)C(=O)c1cc(-c2cccs2)nc2ccccc12`, the “hERG current change (%, negative = inhibition) at 10uM” value falls from 15.3% to 4.13%.

Going from `COc1ccccc1OCCOc1ccc(/C=C2\C(=N)N3N=C(S(C)(=O)=O)SC3=NC2=O)cc1` to `CCc1ccc(-c2nc(C(N)=O)c3[nH]c(=O)n(-c4ccccc4OC)c3n2)cc1`, the “hERG current change (%, negative = inhibition) at 10uM” value falls from 12% to -0.102%.

Going from `CN=C(NC(=O)Nc1c(C)cccc1C)NC(=O)Nc1c(C)cccc1C` to `CC(=O)Nc1ccc(NC(=O)C(C)OC(=O)CCCc2c[nH]c3ccccc23)cc1` (stereo not shown), the “hERG current change (%, negative = inhibition) at 10uM” value rises from 3.97% to 7.68%.

First: COc1ccccc1CN(C)C(=O)c1cc(-c2cc(OC)c(OC)c(OC)c2)nc2ccccc12
Second: COc1ccccc1CN(C)C(=O)c1cc(C)nc2ccccc12
The “hERG current change (%, negative = inhibition) at 10uM” value of the first is higher: 12.9% for the first, -65.1% for the second.

Going from `CN(C)C(=S)NC1(C)CCS(=O)(=O)C1` (stereo not shown) to `CN(C)C1(CNC(=O)Nc2ccccc2)CCCCC1`, the “hERG current change (%, negative = inhibition) at 10uM” value falls from 6.89% to -3.27%.

Going from `O=C(N/N=C/c1ccc(O)cc1)NC12CC3CC(CC(C3)C1)C2` to `O=C(N/N=C/c1ccc(O)c(O)c1)NC12CC3CC(CC(C3)C1)C2`, the “hERG current change (%, negative = inhibition) at 10uM” value rises from -55.7% to -11.8%.

Compared with `COc1cc(/C=N/NC(=O)NC23CC4CC(CC(C4)C2)C3)ccc1OCC(N)=O`, `COc1cc(/C=N/NC(=O)NC23CC4CC(CC(C4)C2)C3)ccc1O` is higher in “hERG current change (%, negative = inhibition) at 10uM” value: -57% for the first, -34.3% for the second.

Compared with `O=C(N/N=C/c1ccncc1)NC12CC3CC(CC(C3)C1)C2`, `CCOc1ccc(/C=N/NC(=O)NC23CC4CC(CC(C4)C2)C3)cc1O` is higher in “hERG current change (%, negative = inhibition) at 10uM” value: -26.6% for the first, -10.9% for the second.

First: O=C(Nc1nc(-c2ccco2)c(-c2ccco2)s1)c1cnccn1
Second: Cc1cc(NC(=O)c2cc(-c3ccco3)on2)n(-c2ccccc2)n1
The “hERG current change (%, negative = inhibition) at 10uM” value of the first is higher: 3.8% for the first, -0.313% for the second.

Compared with `CCOC(=O)C1=C(COC(=O)COc2ccc(C(=O)CC)cc2)NC(=O)NC1C` (stereo not shown), `CCn1c(CCNC(=O)c2cccs2)nnc1SCC(=O)c1ccc(OC)cc1` is higher in “hERG current change (%, negative = inhibition) at 10uM” value: -25.5% for the first, 7.05% for the second.

First: O=C1N/C(=N\N=C\c2cccs2)SC1Cc1ccc(Cl)c(Cl)c1 (stereo not shown)
Second: O=C(NCc1cccs1)c1cnc(Cl)c(Cl)c1
The “hERG current change (%, negative = inhibition) at 10uM” value of the first is higher: 16.1% for the first, 11.7% for the second.

Compared with `Cc1cccc(COc2ncnc3nc[nH]c23)c1`, `CCN(CC)C(=O)CSc1ncnc2c1cnn2Cc1ccccc1` is lower in “hERG current change (%, negative = inhibition) at 10uM” value: -6.73% for the first, -19.9% for the second.

Going from `CN(C)C1(CNC(=O)c2ccc(NS(=O)(=O)c3ccc(Cl)c(Cl)c3)cc2)CCCCC1` to `Cc1cc(S(=O)(=O)Nc2ccc(C(=O)NCC3(N(C)C)CCCCC3)cc2)ccc1F`, the “hERG current change (%, negative = inhibition) at 10uM” value rises from -74.1% to -49.2%.

Compared with `COc1ccc(NS(=O)(=O)c2cccc(C(=O)NCC3(N(C)C)CCCCC3)c2)cc1`, `Cc1ccc(NS(=O)(=O)c2cccc(C(=O)NCC3(N(C)C)CCCCC3)c2)cc1` is higher in “hERG current change (%, negative = inhibition) at 10uM” value: -40.6% for the first, -22.4% for the second.

Going from `CN(C)C1(CNC(=O)c2cccc(S(=O)(=O)Nc3ccc(Br)cc3)c2)CCCCC1` to `CCOc1ccc(NS(=O)(=O)c2ccc(C(=O)NCC3(N(C)C)CCCCC3)cc2)cc1`, the “hERG current change (%, negative = inhibition) at 10uM” value rises from -66.7% to -8.13%.

Compared with `CN(C)C1(CNC(=O)Nc2ccc(Cl)c(Cl)c2)CCCCC1`, `CSc1nc(-c2ccccc2)nc(N2CCCC2)c1C(C)=O` is higher in “hERG current change (%, negative = inhibition) at 10uM” value: -50.1% for the first, -10.8% for the second.

Compared with `Cc1ccc(CNC(=O)c2ccc(Br)o2)cc1`, `Cn1c(CNC(=O)c2cccs2)nnc1SCC(=O)Nc1ccc(Cl)cc1` is lower in “hERG current change (%, negative = inhibition) at 10uM” value: -18% for the first, -35.4% for the second.

Compared with `O=C(NC1CCCC1)C1CCCN(S(=O)(=O)c2cnc[nH]2)C1` (stereo not shown), `O=C(NC1CCCCCCC1)c1ccccc1O` is lower in “hERG current change (%, negative = inhibition) at 10uM” value: 15.3% for the first, -6.11% for the second.

Going from `CC1=Nc2ccccc2N=C(NC(=O)CSC(=S)N2CCN(C)CC2)C1c1ccccc1` (stereo not shown) to `Cn1c(=O)c2c(nc(CN3CCN(c4ccccc4)CC3)n2CCc2ccccc2)n(C)c1=O`, the “hERG current change (%, negative = inhibition) at 10uM” value falls from -24.2% to -33.7%.

First: COc1ccc2c(Cl)c(C(=O)NN)sc2c1
Second: CCc1nnc(NC(=O)CSc2nnc(CNc3ccc(OC)cc3)n2CC)s1
The “hERG current change (%, negative = inhibition) at 10uM” value of the first is lower: 7.88% for the first, 13.1% for the second.

Compared with `O=[N+]([O-])c1ccc(CSc2nnc(SCc3ccc(Cl)cc3)s2)cc1`, `CCn1c(CNC(=O)c2cccs2)nnc1SCC(=O)Nc1ccc(Cl)cc1` is lower in “hERG current change (%, negative = inhibition) at 10uM” value: 16.8% for the first, -57.5% for the second.

Going from `O=C(c1ccccc1F)N1CCc2ccccc21` to `O=C(O)c1cnn(-c2ccccc2)c1-n1cccc1`, the “hERG current change (%, negative = inhibition) at 10uM” value rises from -7.14% to 9%.

First: COc1ccc(/C=N/OCC(=O)NC(c2ccccc2)c2ccccc2)c(OC)c1
Second: CCc1nnc(NC(=O)CSc2nnc(CNc3cccc(C)c3)n2-c2ccccc2)s1
The “hERG current change (%, negative = inhibition) at 10uM” value of the first is lower: -35.1% for the first, 3.35% for the second.

First: CCn1c(CCNC(=O)c2cccs2)nnc1SCC(=O)Nc1ccc(Cl)cc1
Second: CCn1c(CCNC(=O)c2cccs2)nnc1SCC(=O)NC1CCCCC1
The “hERG current change (%, negative = inhibition) at 10uM” value of the first is lower: -49.7% for the first, 0.651% for the second.

Compared with `CCc1nnc(NC(=O)CSc2nnc(CNc3cccc(Cl)c3)n2CC)s1`, `CCCCCn1c(CN2CCN(c3cccc(Cl)c3)CC2)nc2c1c(=O)n(C)c(=O)n2C` is higher in “hERG current change (%, negative = inhibition) at 10uM” value: -59.6% for the first, -35.3% for the second.

Going from `CCC(C)(C)C1CCC(=NNC(=O)c2ccoc2C)CC1` (stereo not shown) to `Cc1ccc(-n2ncc(C(=O)O)c2C2CCN(C(=O)OC(C)(C)C)CC2)cc1`, the “hERG current change (%, negative = inhibition) at 10uM” value falls from 6.38% to -3.86%.

Compared with `CCCCn1c(CN2CCN(c3ccccc3)CC2)nc2c1c(=O)n(C)c(=O)n2C`, `CCCCn1c(CN2CCN(c3cccc(Cl)c3)CC2)nc2c1c(=O)n(C)c(=O)n2C` is lower in “hERG current change (%, negative = inhibition) at 10uM” value: -45.7% for the first, -56.3% for the second.

Compared with `CC(C)CCn1c(CN2CCN(c3cccc(Cl)c3)CC2)nc2c1c(=O)n(C)c(=O)n2C`, `CCCn1c(CN2CCN(c3cccc(Cl)c3)CC2)nc2c1c(=O)n(C)c(=O)n2C` is lower in “hERG current change (%, negative = inhibition) at 10uM” value: -5.6% for the first, -63.6% for the second.

First: COc1cc(/C=N/Nc2nc(=O)[nH]nc2C)ccc1O
Second: Cc1ccc(-n2ncc(C(=O)N3CCN(C(=O)c4ccco4)CC3)c2C2CCN(C(=O)OC(C)(C)C)CC2)cc1C
The “hERG current change (%, negative = inhibition) at 10uM” value of the first is higher: 4.93% for the first, 0.366% for the second.

Going from `CSc1ccccc1NC(=O)CN(C)C(=O)c1ccc2c(c1)OCCO2` to `CC(C)(C)OC(=O)N1CCC(c2c(C(=O)O)cnn2-c2ccccc2)CC1`, the “hERG current change (%, negative = inhibition) at 10uM” value rises from 5.66% to 11%.

First: O=C(CN1CCOCC1)OCCCc1ccccc1
Second: O=C(c1cnn(-c2ccccc2)c1-n1cccc1)N1CCN(C2CCCCC2)CC1
The “hERG current change (%, negative = inhibition) at 10uM” value of the first is higher: 9.77% for the first, -67.2% for the second.

Compared with `O=C(c1cnn2ccccc12)N1CCN(C2CCCCC2)CC1`, `CC(C)(C)OC(=O)N1CCC(c2c(C(=O)N3CCN(C4CCCCC4)CC3)cnn2-c2ccccc2)CC1` is lower in “hERG current change (%, negative = inhibition) at 10uM” value: -9.39% for the first, -54.7% for the second.

Going from `CC(C)(C)OC(=O)N1CCC(c2c(C(=O)N3CCN(C(=O)c4ccco4)CC3)cnn2-c2cccc(Cl)c2)CC1` to `CC(C)(C)OC(=O)N1CCC(c2c(C(=O)N3CCN(C(=O)c4ccco4)CC3)cnn2-c2ccc(F)cc2)CC1`, the “hERG current change (%, negative = inhibition) at 10uM” value rises from -65.6% to -14.8%.

First: CC(C)(C)OC(=O)N1CCC(c2c(C(=O)NC3CC3)cnn2-c2ccccc2)CC1
Second: CC(C)(C)OC(=O)N1CCC(c2c(C(=O)N3CCN(C4CCCCC4)CC3)cnn2-c2ccc(F)cc2)CC1
The “hERG current change (%, negative = inhibition) at 10uM” value of the first is higher: -22.9% for the first, -55.5% for the second.

`CC(C)(C)OC(=O)N1CCC(c2c(C(=O)N3CCN(C(=O)c4ccco4)CC3)cnn2-c2ccc(F)cc2F)CC1` was tested, and the “hERG current change (%, negative = inhibition) at 10uM” value was -19.6%.
